This is part of a sample that, as a whole, favours compounds with a hit. Of some 83,000 tested, about 20% had one in any assay.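 The endpoint reported here, percent growth, reads 100 for growth as untreated, 0 for no net growth and -100 for all cells dead.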 Calls of active or inactive are those of the source. How the source made its calls: active means growth percent below 10; inactive means the rest.
The molecules below were run on NCI-H322M lung (assay: NCI-60 one-dose screen, 48 h (100 = growth as untreated, 0 = no growth, -100 = all killed)). Settings: 10 µM unless noted.

SMILES	growth
CCCCCCCCCCCCCCCCCCOc1ccccc1CC(=O)OCCC[N+](C)(C)C	84.3% (inactive)
Cn1c(-c2c(N)n(Cc3cccnc3)c3nc(C#N)c(C#N)nc23)nc2ccccc21	77% (inactive)
COc1ccc(-c2nc3ccc4[nH]ncc4c3c3c2CCCC3)cc1B(O)O	63.4% (inactive)
COc1ccc(/C=N/C2=C(C#N)C(c3ccc(OC)cc3)c3ccc4ccccc4c3O2)cc1 (stereo not drawn)	97.6% (inactive)
COC1=CC(=O)C[C@@H](C)[C@]12Oc1c(Cl)c(OC)cc(OC)c1C2=O	105% (inactive)
Cc1ccc(NS(=O)(=O)c2ccc3c(c2)C2OCCC2C(c2ccc(C(=O)C(C)C)cc2)N3)cc1C (stereo not drawn)	82.2% (inactive)
NC(=O)c1ccc[n+](Cc2ccc(Cl)cc2Cl)c1	104% (inactive)
CC(=O)OC1CCC2(C)C(=CC3C4CCC(=O)C4(C)CCC32)C1 (stereo not drawn)	113% (inactive)
CNC(=O)CCN1CCN(CC/C=C2\c3ccccc3Sc3ccc(Cl)cc32)CC1	74.8% (inactive)
Clc1ccc(-c2c3ccc(=[N+]4CCCCC4)cc-3oc3cc(N4CCCCC4)ccc23)cc1	-88.4% (active)
Cc1nc2c(c(N3CCCc4ccccc43)n1)CCC2	54.5% (inactive)
N#Cc1c2c(nn(-c3ccccc3)c1=O)C(O)=C([N+](=O)[O-])C(c1ccccc1)C2 (stereo not drawn)	93.1% (inactive)
c1ccc2c(c1)nc(CN1CCOCC1)n1cc(N3CCCC3)nc21	103% (inactive)
N=C1C(c2nc(-c3ccc(Br)cc3)cs2)=C(O)CN1Cc1cccnc1	50.2% (inactive)
CC/C=C\C[C@H](O)C/C=C1/C(=O)C=C[C@@H]1C/C=C\CCCCO	50.8% (inactive)
O=C(CCc1nnc(CN(c2ccccc2)c2ccccc2)o1)c1nc2ccccc2[nH]1	84.4% (inactive)
Cc1ccc(NCCN(C)C)c2c(=O)c3ccccc3sc12	53.5% (inactive)
O=C(N/N=C/c1ccncc1)c1ccc(C(F)(F)F)nc1Nc1cccc(C(F)(F)F)c1	8.36% (active)
CC1(c2ccccc2)NC(=O)N(NC(=O)CSc2nc(-c3cccs3)nc3ccccc23)C1=O (stereo not drawn)	98% (inactive)

SMILES	growth
NC(=O)c1ccc[n+]([C@@H]2O[C@H](COP(=O)([O-])OP(=O)(O)OC[C@H]3O[C@@H](n4cnc5c(N)ncnc54)[C@H](O)[C@@H]3O)[C@@H](O)[C@H]2O)c1	113% (inactive)
COc1cc(C2CC(c3cc(OC)c(OCCCOc4ccc(-n5c(/C=C/c6ccccc6)nc6ccccc6c5=O)cc4)c(OC)c3)=NO2)cc(OC)c1OC (stereo not drawn)	123% (inactive)
COc1cc(Cn2ncc3ccc(NC(=O)c4cc5ccccc5oc4=N)cc32)cc(OC)c1OC	89.6% (inactive)
CCOc1c(C#N)nnc2c(C#N)c(NC(=O)c3ccccc3)nn12	95% (inactive)
COc1cc2c(cc1-c1c(C)noc1C)ncc1nc(C3CCCCC3)n(C3CCC(OC(F)F)CC3)c12 (stereo not drawn)	54.7% (inactive)
Cc1cc(=O)[nH]c(N=Nc2c(O)[nH]c3ccccc23)n1	123% (inactive)
COc1ccc(/C=C/c2c(C(=O)/C=C/c3ccc(F)cc3)c(C)nc3ccccc23)cc1	82.7% (inactive)
CCCCN(CCCC)CC(C)(C)C(O)c1ccc(OC)c2ccccc12 (stereo not drawn)	44.9% (inactive)
Cc1c(C)c2c(c(C)c1OCC(=O)O)CC[C@@](C)(CCC[C@@H](C)CCC[C@@H](C)CCCC(C)C)O2	43.3% [50 µM] (inactive)
Cn1c(I)c(C#C[Si](C)(C)C)c(=O)n(C(=O)c2ccccc2)c1=O	94.9% (inactive)
O=C(NCCCNc1cc(-c2cn(-c3ccccc3)nc2-c2cccc(O)c2)ccn1)c1ccc(F)cc1	62.8% (inactive)
Cc1ccc2c(c1)Sc1c(ccc3ccccc13)N2	90% (inactive)
O=C(Nc1ccc(-n2cc(-c3ccncc3)c(-c3ccc(Cl)c(O)c3)n2)cc1)N1CCOCC1	106% (inactive)
Cc1cccc(Cc2cnc(NC(=O)c3ccc4nnsc4c3)s2)c1	97.4% (inactive)
CC(=O)c1ccc(NCC(=O)Nc2ccccn2)cc1	103% (inactive)
COC(=O)c1ccc(C2Nc3ccc(S(=O)(=O)Nc4ccc(C)c(C)c4)cc3C3OCCC23)cc1 (stereo not drawn)	96% (inactive)
Cc1ccc(-c2cc(-c3cccnc3)[nH]c(=O)c2C#N)cc1	103% (inactive)
Cn1ccc2c(c1=O)C(=O)c1nccc3c1c-2nc1ccccc13	17.4% (inactive)
CCc1ccccc1-n1c(N)c(C#N)c(-c2ccc(N(C)C)cc2)c(C#N)c1=O	86.3% (inactive)

From PubChem BioAssay (NCI)
